Results published in PubChem BioAssay (NCATS).
A number with no mark means an inactive call. The call rests on the fitted dose curve; in most records, active means well fitted curve in the direction sought with a large enough effect; inconclusive means small, poorly fitted or top-dose-only effect, or another doubt; inactive means no such curve, though single readings can be large or run the other way.

Test: Validation qHTS assay for inhibitors of Activation Induced Cytidine Deaminase (AID): UDG Counterscreen signal (AID 1347427); further: 0% is about no effect
Conditions: biochemical UDG counterscreen, fluorescence signal; series mostly up to 115 µM; activity, negative = inhibition: at the top concentration
Summary of the method: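 Counterscreen read of UDG activity (2 U/mL, 4/3x) in the FRET deamination format with AID (1 uM, 4/3x), DJC20/DJC23 substrates (250 nM, 4x), 4 h at room temperature. NaOH stop, fluorescence at 560 ex/665 em.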

SMILES	activity, negative = inhibition [%]
COc1ccc2[nH]cc(CCN)c2c1	3.26
C[N+](C)(C)CC#CCOC(=O)Nc1cccc(Cl)c1	13.9
CC(=O)c1c(O)c(C)c(O)c(Cc2c(O)c3c(c(C(=O)/C=C/c4ccccc4)c2O)OC(C)(C)C=C3)c1O	-16.2
Oc1ccc2c3c1O[C@H]1c4oc5ccccc5c4C[C@@]4(O)C(C2)N(CC2CC2)CCC314 (stereo not given in full)	1.77
C[N+]1(C)CCOC(O)(c2ccc(-c3ccc(C4(O)C[N+](C)(C)CCO4)cc3)cc2)C1 (stereo not given)	8
c1ccc2cc(CC3=NCCN3)ccc2c1	14.4
CCCN(CCC)[C@H]1CCc2c(F)ccc(O)c2C1	9.99
N[C@@H](Cn1oc(=O)[nH]c1=O)C(=O)O	-0.27
C[C@H](N)CN1CCc2ccc(Br)cc21	12.2
C[N+](C)(C)CCOC(=O)CBr	16
CCCN1CCc2cc(O)cc3c2[C@H]1Cc1ccc(O)c(O)c1-3	10.1
CCCN(CCC)C1CCc2cccc(O)c2C1 (stereo not given)	13.5
NC(=O)COc1c(F)cc(SCCNS(=O)(=O)c2ccccc2)cc1F	-6.79
CCOC(=O)c1ncn2c1[C@@H]1CCCN1C(=O)c1cc(OC)ccc1-2	4.87
CC(C)(O)[C@@H]1C2OC(=O)[C@@H]1[C@]1(O)C[C@H]3O[C@]34C(=O)O[C@H]2[C@]14C (tested in a mixture with another compound)	16.5
CCCN1CC[C@@H]2c3cc(O)ccc3CC[C@@H]21	7.04
OCc1cnc[nH]1	6.34
NC(N)=NOCC[C@H](N)C(=O)O	-5.54
C#CCN[C@H](C)Cc1ccccc1	4.11
CCCC[N+]1(C)C2CC(OC(=O)[C@H](CO)c3ccccc3)CC1C1OC12 (stereo not given in full)	3.53
CC(=O)NBr	3.74
c1ccc2c(N3CCNCC3)cccc2c1	-8.77
CC(N)Cc1c[nH]c2ccc(OCc3cccs3)cc12 (stereo not given)	4.57
COC(=O)N1CCN(C(=O)Cc2ccc(Cl)c(Cl)c2)C(CN2CCCC2)C1 (stereo not given)	11.7
C[N+]1(C)CCN(c2ccccc2)CC1	1.41
C[N+](C)(C)CC#CCN1CCCC1=O	-9.26
NC(CCCCCP(=O)(O)O)C(=O)O (stereo not given)	14.5
Clc1ccc(N2CC3CCC(C2)N3)nn1	8.49
NC(C(=O)O)c1cc(=O)[nH]o1 (stereo not given)	4.83
O=S1(=O)N(CCN2CC=C(c3c[nH]c4cc(F)ccc34)CC2)c2cccc3c2N1CCC3	-6.89
